This is a sample that favours compounds with a hit; in the whole collection about 18% have one here.
PLK1 PBD inh – PLK1 (human) polo-box domain binding inhibition; Potency, µM, most hits filed as inhibitors; 360,000 tested, 2.8% active; Plk1 PBD binding of FITC phosphopeptide, fluorescence polarization; further: series mostly up to about 57 µM; nearly all actives have a fitted effect of over 65% in size
Target sequence (P53350 whole entry, looked up, the tested form may be a part): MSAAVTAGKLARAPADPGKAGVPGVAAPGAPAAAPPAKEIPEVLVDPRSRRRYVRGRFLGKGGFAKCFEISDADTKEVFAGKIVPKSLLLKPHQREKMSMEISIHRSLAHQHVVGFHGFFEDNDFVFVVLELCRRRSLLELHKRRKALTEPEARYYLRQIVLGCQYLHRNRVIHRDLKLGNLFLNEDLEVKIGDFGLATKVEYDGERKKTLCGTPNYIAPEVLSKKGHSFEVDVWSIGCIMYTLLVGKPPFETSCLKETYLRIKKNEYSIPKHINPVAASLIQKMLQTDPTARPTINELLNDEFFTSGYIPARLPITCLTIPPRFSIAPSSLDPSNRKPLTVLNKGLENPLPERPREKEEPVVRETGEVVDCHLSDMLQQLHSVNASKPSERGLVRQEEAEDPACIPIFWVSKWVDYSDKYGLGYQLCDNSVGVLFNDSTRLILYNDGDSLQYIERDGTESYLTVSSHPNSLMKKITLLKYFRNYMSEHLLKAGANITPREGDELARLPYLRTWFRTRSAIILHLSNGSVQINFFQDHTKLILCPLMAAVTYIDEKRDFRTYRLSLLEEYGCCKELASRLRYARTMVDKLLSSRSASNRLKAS
TDP1 cell CPT – growth inhibition of DT40 Tdp1-/-;hTDP1 cells with camptothecin (screen for TDP1 inhibitors); AID 686979; 420,000 tested, 12% active; Potency, µM (highest dose often 46.2 µM), most hits filed as inhibitors; chicken DT40 Tdp1-/-;hTDP1 cells + 20 nM CPT, ATP luminescence, 48 h; further: nearly all actives have a fitted effect of over 55% in size
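Cell growth measured by CellTiter-Glo luminescence after a minimum 48 h, 37 C compound exposure with 20 nM CPT in Tdp1-knockout DT40 cells stably expressing hTDP1, seeded 400/well; qHTS titration format.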
TDP1 inh – TDP1 (human) enzyme inhibition; recombinant TDP1, AlphaScreen DNA substrate cleavage; Potency, µM (series often up to 130 µM), hits mostly inhibitors; 350,000 tested, 0.28% active; AID 485290; further: nearly all actives have a fitted effect of over 40% in size
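Enzyme-compound mixtures sat 15 min at room temperature, followed by a 5 min reaction with 15 nM final substrate and 10 min with AlphaScreen beads. Recombinant human Tdp1 was used at 1 nM final.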
KAT2A inh – GCN5L2 (KAT2A) acetyltransferase inhibition | Potency, µM (titrated, usually from 58.9 µM), hits mostly inhibitors | AID 504327 | 390,000 tested, 0.21% active | GCN5L2 HAT assay, ThioGlo1 CoA-SH fluorescence
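Enzyme at 20nM final was mixed with library compounds for 15 min at room temperature. Peptide H3(1-25) at 75uM, acetyl-CoA at 70uM and ThioGlo1 at 50uM were then added. Plates were read immediately and after 20 min (Ex340nm/Em540nm).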
VDR inh – inhibitors of human vitamin D receptor. Potency, µM, hits mostly inhibitors. P11473. VDR-SRC2-3 peptide fluorescence polarization, 2 h. 400,000 tested, 0.93% active. AID 504847
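Inhibition of the VDR/SRC2-3 peptide interaction is quantified by fluorescence polarization. Compounds (23 nl, pintool) incubate with the reagents for 2 hours at ambient room temperature.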
DT40 TDP1 no CPT – qHTS for Inhibitors of human tyrosyl-DNA phosphodiesterase 1 (TDP1): qHTS in cells in absence of CPT | DT40 Tdp1-/- hTDP1 cells, no CPT, ATP luminescence, 48 h | Potency, µM (top dose mostly 46.2 µM), hits mostly inhibitors | 420,000 tested, 15% active; further: nearly all actives have a fitted effect of over 55% in size
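Cells were dispensed at 400 per well, compounds added by pin tool, plates incubated ≥48 hr at 37 °C, then CellTiter-Glo added for 30 min at room temperature before luminescence reading. Line: DT40 Tdp1-/- complemented with hTDP1; camptothecin omitted.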
Numbers stand for hits; – = inactive; ? = inconclusive; · = no result shown; ! = repeats disagree; [ ] = dose if it differs, or a comment. The call rests on the fitted dose curve; in most records, active means well fitted curve in the direction sought with a large enough effect; inconclusive means small, poorly fitted or top-dose-only effect, or another doubt; inactive means no such curve, though single readings can be large; an effect the other way counts as inactive or inconclusive.

SMILES	PLK1 PBD inh	TDP1 cell CPT	TDP1 inh	KAT2A inh	VDR inh	DT40 TDP1 no CPT
COc1cccc(C(=O)NCc2cn3cccc(C)c3n2)c1	·	–	–	–	–	–
Cc1ccc(C(=O)/C=C/c2ccc(-c3ccccc3[N+](=O)[O-])o2)cc1	–	?	–	?	–	18µM
Oc1ccccc1CN(Cc1ccco1)CC(O)COCc1ccc(Cl)cc1 (stereo not given)	–	15µM	–	–	–	18µM
CCCCNc1c(-c2ccc(SC3CCCCC3)cc2)nc2ccccn12	–	23µM	·	?	–	23µM!
COc1ccccc1CNc1ncnc2ccc(-c3ccccc3C#N)cc12	·	?	·	–	–	?
C=CCNC(=S)N1CCC(C(=O)c2ccc(C)cc2)CC1	–	26µM	·	–	–	?
NC(=O)c1ccsc1NC(=O)CS(=O)(=O)c1ccc(F)cc1	–	?	–[0.505 µM]	–	–	?
CC1(C(=O)NCc2ccccc2Br)CCN1C(=O)C1(c2ccc(Cl)cc2)CC1 (stereo not given)	–	?	·	·	·	?
CCOC(=O)c1nn(-c2ccc(OCC)cc2)c2nc(-c3ccco3)c(C#N)c(=O)n12	–	?	–	–	–	23µM
COc1ccc(C(=O)Nc2ccc(NC(=O)c3ccccn3)cn2)cc1	–	–	–	–	–	–
COc1ccc(CC(=O)n2nc(-c3ccc(Cl)cc3)nc2NCc2ccco2)cc1	–	?	–	?	–	18µM
CCCC(C(=O)Nc1ccc(S(=O)(=O)N2CCOCC2)cc1)c1ccccc1 (stereo not given)	–	?	–	–	–	?
CN(C)c1cc(NC(=O)CNC(C)(C)CC(C)(C)C)c2ccccc2n1	–	?	–	–	–	16.4µM
COc1ccccc1CNC(=O)C1CCN(c2ncnc3c2nc2n3CCCCC2)CC1	–	?	–	–	–	23.1µM!
CC1(C(=O)NS(=O)(=O)c2ccccc2OC(F)(F)F)CCN1C(=O)c1ccco1 (stereo not given)	–	–	·	·	·	–
O=C(Nc1cccc(/C=C/c2nc3ccccc3c(=O)[nH]2)c1)c1ccccc1Cl	–	16µM	–	?	–	15µM
O=C(c1cc(-c2ccco2)nc2ccccc12)N1CCN(c2ccc(F)cc2)CC1	–	20.6µM	–	–	–	13µM
Cc1cc(C)cc(NC(=O)C(=O)NCC(c2cccnc2)N2CCN(c3ccccc3)CC2)c1 (stereo not given)	·	21µM	–	–	–	16µM
Cc1ccc(-n2nc(C(=O)N(C)Cc3ccccc3)c3c4ccccc4n(C)c3c2=O)cc1	·	23µM	–	–	–	9.2µM
O=C(CN1C(=O)NC2(CCCCCC2)C1=O)N1CCC(Cc2ccccc2)CC1	–	?	–	–	–	16µM
COc1ccc(N2CCN(CCCNC(=O)c3c(C)nn(-c4ccc(F)cc4)c3-n3cccc3)CC2)cc1	·	·	–	–	–	·
Cc1ccc(NC(=O)CN2CCC(NC(=O)C3CCCCC3)CC2)c(Br)c1	–	?	–	–	–	20.6µM
Brc1ccc(C2Nc3cccc4cccc(c34)N2)s1	?	21µM	–	–	–	?
CN[C@H]1C[C@@H](c2ccccc2)N(C(C)=O)C[C@H]1CO	–	?	·	·	·	–
NC(=O)c1c(NC(=O)C2c3ccccc3Oc3ccccc32)sc2c1CCCCC2	?	?	–	–	–	?
SMILES	PLK1 PBD inh	TDP1 cell CPT	TDP1 inh	KAT2A inh	VDR inh	DT40 TDP1 no CPT
COC(=O)c1ccc(NC(=O)C(=O)NCCc2csc(-c3ccc(F)cc3)n2)cc1	·	–	–	–	–	–
COc1ccccc1N1C(=O)CC(Sc2ncccc2C(=O)O)C1=O (stereo not given)	–	–	–	–	–	–
CC(C)n1c(N2CCN(C(=O)NCc3ccccc3)CC2)nc2ccccc21	–	?	–	–	–	23µM
Cc1ccc(CN2CCC2(C)C(=O)NC(C)C)cc1 (stereo not given)	–	?	·	·	·	?
COC(=O)C(C(C)=O)C(NC(=O)NCc1ccccc1)c1ccccc1 (stereo not given)	·	·	–[21 µM]	·	·	·
COCCCOc1cc(C[C@@H](C[C@H](N)[C@@H](O)C[C@H](C(=O)NCC(C)(C)C(N)=O)C(C)C)C(C)C)ccc1OC	·	–	·	·	·	–
CCCNC(=O)C1(C)CCCN(C(=O)c2ccccc2F)C1 (stereo not given)	–	–	·	·	·	–
Cc1nc(N)c(C#N)c(-c2ccccc2)c1C	–	–	–	–	–	?
CC(C)OC(=O)CSc1nc2ccccc2s1	?	–	–	–	–	–
Cn1c(SCc2ccccc2C#N)nnc1-c1ccncc1	–	–	·	–	–	–
CN1C(=O)Cc2cc(S(=O)(=O)N3CCN(c4ccccc4F)CC3)ccc21	–	?	–	–	–	–
CCn1c(SCC(=O)NNC(=O)c2ccccc2)nnc1-c1ccco1	–	–	–	–	–	?
CCc1ccccc1NC(=O)CN(C)Cc1c(O)ccc2ccccc12	12µM	–	–	–	?	?
CN(C)c1ccc(NC(=S)NC23CC4CC(CC(C4)C2)C3)cc1	–	29µM	–	–	–	?
Cc1ccc(C)c(CN2C(=O)c3ccccc3S(=O)(=O)c3ccc(C(=O)N4CCN(c5ccccc5)CC4)cc32)c1	·	–	–	–	–	–
CCOP(=O)(OCC)C(C#N)=C1SCN(c2ccc(Cl)cc2)CS1	27µM	?	–	–	?	?
CC(Nc1cccc2ccccc12)C(=O)N/N=C/c1ccccn1 (stereo not given)	–	26µM	–	–	–	21µM
CC(C)C[C@@H](C(=O)N[C@@H](C(=O)O)c1ccccc1)N1C(=O)N2CCc3c([nH]c4ccccc34)[C@@]2(C)C1=O	–	–	·	–	–	–
O=C(Oc1c(CN2CCOCC2)cc(Cl)c2cccnc12)c1cccs1	–	4.1µM	–	–	–	4.6µM
CC(C)OCCc1cccc[n+]1[O-]	–	–	·	·	·	–
COc1ccccc1N(CC(=O)N/N=C/c1ccc(C(=O)O)cc1)S(=O)(=O)c1ccc(C)cc1	–	–	–	–	–	–
OCC[C@@H]1NCc2cc(CO)cc(-c3ccccc3)c21	–	20.6µM	·	·	–	18.4µM
COc1ccc(-c2nc(N)nc(C(F)(F)F)c2-c2ccccc2OC)c(O)c1	–	?	·	–	–	23µM
CCN(CC)CCC(c1cc(OC)c(OC)c(OC)c1)c1c(OC)cc(OC)c2c(C)cc(=O)oc12 (stereo not given)	–	9.2µM	–	–	–	23.1µM
O=C(NC1CCCCC1)c1cccnc1Sc1ccccc1	–	–	–	–	–	–
CC(CCO)Nc1nc2c(c(=O)n(C)c(=O)n2C)n1Cc1cccc(Br)c1 (stereo not given)	–	11.6µM	–	–	–	20.6µM
CCCCOc1ccc(C(=O)Oc2cccnc2)cc1	–	–	·	–	–	–
c1ccc2c(c1)oc1c(Nc3ccc4c(c3)OCO4)ncnc12	–	–	–	–	–	–
CCc1ccc(NC(=O)CN2C(=O)CC(c3ccccc3)Sc3ccccc32)cc1 (stereo not given)	·	·	–	–	–	·
